Assay results reported in PubChem BioAssay (NCATS).
Inconclusive results are not listed. Entries that show only a call come without a potency. Activity calls are given as the source filed them. Unless noted, calls come from the whole dose curve; as a rule, active = well fitted curve in the direction sought with a large enough effect; inconclusive = small, poorly fitted or top-dose-only effect, or another doubt; inactive = no such curve, though single readings can be large; an effect the other way counts as inactive or inconclusive.

How the values were obtained:
[1] = Confirmation and Secondary Assay for Modulators of Hemoglobin Beta Chain Splicing at IVS2 654 locus (AID 910);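 note: HeLa cells stably carrying EGFP split by mutant beta-globin IVS2-654 intron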
Outline: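 HeLa cells stably expressing EGFP interrupted by β-globin IVS2-654 intron, seeded overnight in Opti-MEM/2% FCS, then treated 2 days at 37 °C. Restored splicing read as total peak GFP intensity per well by laser scanning cytometry (488 nm excitation, 500–520 nm emission); 500 nM antisense PNA as control.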

[2] = Confirmation and Secondary Assay for Modulators of Hemoglobin Beta Chain Splicing at IVS2 705 locus (AID 930);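 note: HeLa cells stably expressing the EGFP-705 splicing reporter; GFP fluorescence per well restored by corrected splicing of the IVS2-705 intron in EGFP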
Outline: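 HeLa EGFP-705 reporter; 500 cells/well, o/n 37C 5% CO2; cpd 2 d; 488 ex/500-520 em laser scan; total peak GFP intensity/well. Ref: 500 nM […] antisense PNA.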

[3] = qHTS Assay for Lipid Storage Modulators (AID 1519; calls by dose curve); details: Drosophila S3 cells, BODIPY lipid droplet/cell ratio, laser cytometry, cells loaded with oleic acid; for activity change, negative = inhibition: at 57.5 µM (top of the series)
Outline: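 Cells seeded at 5,000 per well were treated with compounds over a concentration series and loaded with oleic acid (400 uM, as added). Lipid droplet fluorescence (488 nm excitation, 500-530 nm channel) was read by laser-scanning cytometry and normalized to 20 uM Triacsin C.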

[4] = biological target: Ubiquitin carboxyl-terminal hydrolase 1 (Homo sapiens) (UniProt O94782); assay: Inhibitors of USP1/UAF1: Pilot qHTS (AID 504865);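 note: rhodamine fluorescence freed from ubiquitin-rhodamine substrate followed over time; top concentration of the series differs between compounds; nearly all actives have a fitted effect of over 35% in size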
Chain of Ubiquitin carboxyl-terminal hydrolase 1 (Homo sapiens) (O94782 whole entry, looked up): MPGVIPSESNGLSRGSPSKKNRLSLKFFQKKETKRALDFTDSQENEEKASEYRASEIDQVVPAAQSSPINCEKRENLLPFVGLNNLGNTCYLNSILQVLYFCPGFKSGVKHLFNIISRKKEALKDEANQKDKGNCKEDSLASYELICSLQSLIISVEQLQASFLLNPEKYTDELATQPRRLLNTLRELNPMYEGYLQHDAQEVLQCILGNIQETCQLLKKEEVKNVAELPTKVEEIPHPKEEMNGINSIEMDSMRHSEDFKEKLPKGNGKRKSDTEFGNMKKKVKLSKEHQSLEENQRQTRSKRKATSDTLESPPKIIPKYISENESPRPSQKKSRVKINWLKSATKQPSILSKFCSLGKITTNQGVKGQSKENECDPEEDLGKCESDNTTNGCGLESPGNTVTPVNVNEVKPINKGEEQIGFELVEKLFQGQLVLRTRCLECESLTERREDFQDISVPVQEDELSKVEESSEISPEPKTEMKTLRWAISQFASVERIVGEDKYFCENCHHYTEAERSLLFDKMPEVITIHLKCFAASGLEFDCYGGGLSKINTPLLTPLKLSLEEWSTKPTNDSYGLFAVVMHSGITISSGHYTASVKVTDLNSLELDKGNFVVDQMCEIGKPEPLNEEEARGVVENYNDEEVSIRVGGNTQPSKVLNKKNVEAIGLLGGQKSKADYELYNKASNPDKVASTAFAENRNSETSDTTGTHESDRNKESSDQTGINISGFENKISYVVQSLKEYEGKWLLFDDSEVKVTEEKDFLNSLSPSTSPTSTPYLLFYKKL
Outline: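 Enzyme-free wells gave the negative control, while test wells held 1nM USP1/UAF1 preincubated with compound for 15 min at room temperature. Ub-Rho at 150nM final started the reaction, and fluorescence at 480/540 nm was recorded kinetically.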

[5] = measured here: cell count channel max response
[6] = measured here: lipid channel max response

Row | Compound | Potency [1] | Potency [2] | activity change, negative = inhibition [3] | max response [3, 5] [%] | max response [3, 6] [%] | Potency [4]
1 | CC(=O)OCC(=O)[C@@]1(O)CCC2C3CC[C@H]4CC(O)CC[C@@]4(C)C3C(=O)C[C@]21C (stereo not given in full) | inactive | inactive | 4.69% (inactive) | -0.527 | 6.2 | inactive
2 | CC1CC[C@@]2(C(=O)O)CCC3(C)C(=CCC4[C@]5(C)CC(O)C(O)[C@](C)(CO)C5C(O)C[C@@]43C)C2C1C (stereo not given in full) | inactive | inactive | 7.29% (inactive) | 14.9 | 28.6 | inactive
3 | CC1(C)SC2C(NC(=O)COc3ccccc3)C(=O)N2C1C(=O)O (stereo not given) | inactive | inactive | 3.45% (inactive) | 17.3 | 22.6 | inactive
4 | CC(=O)[C@]1(O)CCC2C3CCC4=CC(=O)CC[C@@]4(C)C3CC[C@]21C (stereo not given in full) | inactive | inactive | 5.01% (inactive) | 6.92 | 12.7 | inactive
5 | COc1ccc(-c2oc3cc(O[C@@H]4OC(CO)C(O)C(O)C4O)c(OC)c(O)c3c(=O)c2OC)cc1O (stereo not given in full) | inactive | inactive | 2.95% (inactive) | -7.2 | -6.13 | inactive
6 | COC1C[C@@H](O[C@@H]2C(C)C(=O)OC(C)C(C)[C@H](OC(C)=O)C(C)C(=O)[C@@]3(CO3)CC(C)C(OC3OC(C)CC(N(C)C)[C@H]3OC(C)=O)C2C)OC(C)[C@@H]1OC(C)=O (stereo not given in full) | inactive | inactive | 6.97% (inactive) | 18.9 | 24.4 | inactive
7 | CCC1OC(=O)C(C)[C@@H](O[C@H]2C[C@@](C)(OC)C(O)C(C)O2)C(C)[C@@H](O[C@@H]2OC(C)CC(N(C)C)C2O)[C@@](C)(O)CC(C)CN(C)C(C)C(O)[C@]1(C)O (stereo not given in full) | inactive | inactive | 0.114% (inactive) | 12.3 | 14.1 | inactive
8 | O=S(=O)(O)c1cc(N=C=S)ccc1/C=C/c1ccc(N=C=S)cc1S(=O)(=O)O | inactive | inactive | 9.64% (inactive) | -3.47 | 10.3 | inactive
9 | CC1(C)OC2CC3C4CC(F)C5=CC(=O)C=C[C@@]5(C)[C@@]4(F)C(O)C[C@@]3(C)[C@]2(C(=O)CO)O1 (stereo not given in full) | inactive | inactive | 3.9% (inactive) | 10.6 | 16.5 | inactive
10 | COC1C(O)CC(=O)OC(C)C/C=C/C=C/[C@@H](OC2CCC(N(C)C)C(C)O2)C(C)C[C@@H](CC=O)[C@@H]1O[C@H]1OC(C)[C@H](O[C@@H]2C[C@@](C)(O)C(O)C(C)O2)C(N(C)C)C1O (stereo not given in full) | inactive | inactive | 4.53% (inactive) | 15.4 | 26.5 | inactive
11 | CC(=O)OC1CC2C(C)(C)C(=O)[C@@H]3OC3[C@@]2(C)C2CC[C@]3(C)C(=CC(=O)OC3c3ccoc3)[C@]12C (stereo not given in full) | inactive | inactive | 2.11% (inactive) | 18.2 | 25.7 | inactive
12 | CC1(C)OC2CC3C4CC(F)C5=CC(=O)CC[C@@]5(C)C4C(O)C[C@@]3(C)[C@]2(C(=O)CO)O1 (stereo not given in full) | inactive | inactive | 4.43% (inactive) | 7.91 | 15.6 | inactive
13 | C[C@@]12CCC3c4ccc(O)cc4CCC3C1CCC2O (stereo not given in full) | inactive | inactive | -2.04% (inactive) | -0.621 | -0.569 | inactive
14 | COC1C=CC23c4cc5c(cc4CN(CC2O)C3C1)OCO5 (stereo not given) | inactive | inactive | -1.59% (inactive) | 30.3 | 31.3 | inactive
15 | CC(CCC(=O)O)C1CCC2C3CC[C@H]4CC(O)CC[C@@]4(C)C3CC(O)[C@]12C (stereo not given in full) | inactive | inactive | 8.52% (inactive) | -1.9 | 10.5 | inactive
16 | Cn1nnnc1SCC1=C(C(=O)O)N2C(=O)C(NC(=O)C(O)c3ccccc3)C2SC1 (stereo not given) | inactive | inactive | 13.2% (inactive) | 9.16 | 26.7 | inactive
17 | C[C@]12C=CC(=O)C=C1CCC1C2C(=O)C[C@]2(C)C1CC[C@]2(O)C(=O)CO (stereo not given in full) | inactive | inactive | 8.15% (inactive) | 19.1 | 31.9 | inactive
18 | CC12CCC3C(=CCc4cc(O)ccc43)C1CCC2=O (stereo not given) | inactive | inactive | 5.72% (inactive) | -12.9 | -6.28 | inactive
19 | O=C(O)CCC(=O)OC[C@@H](NC(=O)C(Cl)Cl)C(O)c1ccc([N+](=O)[O-])cc1 (stereo not given in full) | inactive | inactive | 7.24% (inactive) | 16.6 | 25.2 | inactive
20 | CC(C)C(C)/C=C/C(C)C1CCC2C3=CCC4CC(=O)CC[C@@]4(C)C3CC[C@]21C (stereo not given in full) | inactive | inactive | 5.02% (inactive) | -0.92 | 5.16 | inactive
21 | CC(Oc1ccccc1)C(=O)NC1C(=O)N2C(C(=O)O)C(C)(C)S[C@@H]12 (stereo not given in full) | inactive | inactive | 7.31% (inactive) | 11.7 | 21.7 | inactive
22 | C[N+](C)(C)CCOP(=O)([O-])OP(=O)(O)OCC1OC(n2ccc(N)nc2=O)C(O)C1O (stereo not given) | inactive | inactive | 5.88% (inactive) | 9.36 | 16.8 | inactive
23 | CCOC(=O)OC(C)OC(=O)C1N2C(=O)C(NC(=O)C(N)c3ccccc3)C2SC1(C)C (stereo not given) | inactive | inactive | 6.11% (inactive) | 21.6 | 29.1 | inactive
24 | NC1(C(=O)O)CCCC1 | inactive | inactive | -0.822% (inactive) | 7.47 | 7.88 | inactive
25 | O=C(O)C1=CC(O)[C@@H](O)C(O)C1 (stereo not given in full) | inactive | inactive | 3.18% (inactive) | 15.5 | 22.2 | inactive
